Luciferase inh: Photinus pyralis luciferase inhibition | P08659 | purified P. pyralis luciferase, luminescence, biochemical | 76,000 compounds, 2.5% hits | Potency, µM (titrated, usually from 115 µM), usual class: inhibitors; note: nearly all actives have a fitted effect of over 65% in size
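Biochemical qHTS: compound (6-point titration) added to 10uM D-luciferin plus 10uM ATP in Tris acetate pH 7.5 buffer with Mg, Tween-20 and BSA, then purified enzyme at 10nM; light output imaged.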
hNpr1 antagonist: antagonists of human natriuretic peptide receptor Npr1; Potency, µM (highest dose often 46.3 µM), hits mostly inhibitors; HEK293 hNpr1 GloSensor cGMP, ANP-stimulated luminescence; 76,000 compounds, 1.6% hits; AID 1347048; P16066; calls by dose curve; note: nearly all actives have a fitted effect of over 60% in size
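Compound pre-incubated 30 min at room temperature on GloSensor-loaded HEK293 cells stably carrying hNpr1 and the pGS-40F cGMP biosensor. Stimulation uses hNppA at 0.1 nM final; luminescence is taken at baseline and 20 min post-agonist.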
3T3 cytotox: NIH 3T3 cell cytotoxicity. NIH 3T3 viability, CellTiter-Glo ATP luminescence, 48-72 h. Potency, µM (titrated, usually from 96.7 µM), actives largely listed as inhibitors. 94,000 compounds, 4.3% hits. AID 1345082; note: nearly all actives have a fitted effect of over 55% in size
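First NIH 3T3 cells are plated at 400 cells/well; next compound is pinned in; then plates incubate 48 or 72 hr at 37 °C; finally CellTiter-Glo is added and luminescence read after 10 min.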
HEK293 tox: cytotoxic compounds in HEK 293 cells | Potency, µM (series often up to 115 µM), actives largely listed as inhibitors | AID 1345083 | HEK 293 viability, ATP luminescence (CellTiter-Glo), 48-72 h | 94,000 compounds, 6.6% hits; note: nearly all actives have a fitted effect of over 60% in size
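Pintool-delivered compounds were incubated with HEK 293 cells (250 cells/well) at 37 degree Celsius for 48 or 72 hr. ATP-dependent luminescence (CellTiter-Glo) then reported remaining viable cells.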
NPR1 antag cnf: confirmation of human Npr1 natriuretic peptide receptor antagonists; shares compounds with hNpr1 antagonist; HEK293 hNpr1 cGMP GloSensor luminescence, ANP-stimulated; Potency, µM (doses to about 57.6 µM), actives largely listed as inhibitors; 1,400 compounds, 76% hits; calls by dose curve; note: nearly all actives have a fitted effect of over 70% in size
NPR2 antag: antagonizes human Npr2, subtype selectivity check | shares compounds with hNpr1 antagonist | HEK293 hNpr2 GloSensor cGMP luminescence, CNP-stimulated | Potency, µM (top dose mostly 57.6 µM), most hits filed as inhibitors | 1,400 compounds, 67% hits; calls by dose curve; note: nearly all actives have a fitted effect of over 70% in size
FLuc inh counter: FLuc enzyme inhibition, Npr1 counter-screen; AID 1347047; purified FLuc enzyme, luminescence, Km substrate; Potency, µM (highest dose often 57.6 µM), usual class: inhibitors; 1,400 compounds, 0.7% hits; shares compounds with hNpr1 antagonist
GloSensor cGMP: control cell line activity, Npr1 antagonist counter-screen; Potency, µM (doses to about 57.6 µM), most hits filed as inhibitors; 1,400 compounds, 69% hits; shares compounds with hNpr1 antagonist; HEK293 GloSensor cGMP, SNP-stimulated, luminescence; AID 1347051; calls by dose curve; note: nearly all actives have a fitted effect of over 70% in size
Numbers stand for hits; i = inactive; ? = inconclusive; nt = no result given. Sampled rows, rich in hits. Any-hit rate of the full collection: about 11%. Unless noted, calls come from the whole dose curve; as a rule, active = well fitted curve in the direction sought with a large enough effect; inconclusive = small, poorly fitted or top-dose-only effect, or another doubt; inactive = no such curve, though single readings can be large; an effect the other way counts as inactive or inconclusive.

SMILES | Luciferase inh | hNpr1 antagonist | 3T3 cytotox | HEK293 tox | NPR1 antag cnf | NPR2 antag | FLuc inh counter | GloSensor cGMP
O=C(Cc1c[nH]c2ncc(-c3ccccc3Oc3ccccc3)cc12)N1CCOCC1 | i | 14µM | ? | 50µM | 13µM | 22µM | i | 13µM
CC(=O)N1CCN(C(=O)C2CCN(C(=O)c3ccc(-c4cccs4)cc3)CC2)CC1 | nt | nt | ? | i | nt | nt | nt | nt
Cc1nn(C)c(C)c1CCC(=O)N1CCC(Cc2noc(-c3ccc(F)cc3)n2)C1 (stereo not given) | i | 16µM | ? | ? | 27µM | ? | i | 34µM
COc1ccc(-c2cn3c(n2)CO[C@@H](CNS(=O)(=O)c2ccc(C)cc2)C3)cc1 | i | 28µM | i | i | 31µM | 31µM | ? | 28µM
CCOC(=O)C1=C(C)N=C2SC=C(CC(=O)NCc3ccco3)N2C1c1ccccc1Cl (stereo not given) | i | 11µM | i | ? | ? | ? | i | i
Cc1cc(=O)n(CC(=O)Nc2ccccc2C)c(N2CCc3ccccc3C2)n1 | i | ? | ? | ? | ? | i | i | i
COc1cccc(CNC(=O)c2ccc3nc(-c4cccnc4)oc3c2)c1 | nt | nt | ? | i | nt | nt | nt | nt
CCCNC(=O)c1cc(-c2ccc(F)cc2)cn1C | i | ? | i | i | i | i | i | i
O=C(NCc1ccc(N2CCCC2)cc1)C1CCCN(c2cnn(Cc3ccccc3)c(=O)c2)C1 (stereo not given) | i | ? | ? | ? | ? | ? | i | ?
Cc1ccc(C(=O)N2CCN(c3cc(-c4cccs4)[nH]n3)CC2)c(C)c1 | i | ? | 7.9µM | 45µM | 27µM | 24µM | i | 27µM
COCCN1CCOC2(CCN([S+](=O)([O-])c3ccc(F)cc3F)CC2)C1=O | i | i | ? | i | nt | nt | nt | nt
COC(=O)C1=C(C)N=C2SC=C(CC(=O)NCC3CCCO3)N2C1c1ccccc1F (stereo not given) | i | i | i | i | nt | nt | nt | nt
CCc1cccc2c(C(CC(=O)NCC(C)C)c3ccc(OC)c(OC)c3)c[nH]c12 (stereo not given) | i | i | i | i | nt | nt | nt | nt
O=C(c1ccoc1)N1CCC(Oc2cccnc2)C1 (stereo not given) | i | i | i | i | nt | nt | nt | nt
CS(=O)(=O)N1CCc2ccc(C(=O)Nc3ccc(Oc4ccccc4)cc3)cc21 | i | 1.58µM | i | ? | 2.73µM | 3.43µM | i | 2.43µM
O=C1NC2(CCN(Cc3cccnc3)CC2)COc2ccccc21 | i | i | i | ? | nt | nt | nt | nt
O=C(c1ccc2nc(-c3cccnc3)oc2c1)N1CCCCC1 | nt | nt | i | i | nt | nt | nt | nt
CC(C)Cn1c(=O)c(C(=O)N2CCN(C(=O)c3ccc(Cl)cc3)CC2)nc2cccnc21 | nt | nt | i | i | nt | nt | nt | nt
O=C(c1cccc(Cl)c1)N1CCCC(C(=O)N2CCC(N3CCCC3=O)CC2)C1 (stereo not given) | nt | nt | i | i | nt | nt | nt | nt
C[S+](=O)([O-])c1ccc(-c2cc3c(cn2)CN(Cc2ccccc2)CCN3)cc1 | ? | i | ? | ? | nt | nt | nt | nt
CC(C)c1ccc(CC(=O)N2CCCc3ncc(C(=O)Nc4cccnc4)cc32)cc1 | i | 1.41µM | 2.82µM | 8.91µM | 3.53µM | 6.27µM | i | 4.98µM
FC(F)(F)c1ccc(CN2CCC3(CC2)CC(c2cccnc2)=NO3)cc1 | i | 2.5µM | ? | ? | 6.9µM | 11µM | i | 6.1µM
COc1ccc(Nc2n[nH]c(C(O)c3cccc(C(F)(F)F)c3)n2)cc1OC (stereo not given) | i | i | i | ? | nt | nt | nt | nt
